The source of these data is PubChem BioAssay (NCI).

About 83,000 compounds went through this panel and 20% of them were active in at least one assay; those are over-represented in the sample as a whole.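 Method: cells in 96-well plates; compound added at one concentration; 48 h incubation; percent growth measured; values under 10 scored active.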 Values without a mark were called inactive. The source made the active and inactive calls.

Among the test systems are DU-145 prostate; K-562 leukemia; MALME-3M melanoma; MDA-MB-231 breast; RXF 393 renal; SF-268 CNS; SF-295 CNS; SF-539 CNS; UACC-257 melanoma; M14 melanoma; HCT-15 colon; HT29 colon; SNB-75 CNS; SNB-19 CNS; U251 CNS; PC-3 prostate; SK-MEL-5 melanoma; UACC-62 melanoma; LOX IMVI melanoma; SK-MEL-28 melanoma.
Common to all, as to experiment: NCI-60 one-dose screen, 48 h (100 = growth as untreated, 0 = no growth, -100 = all killed)
Common to all, as to conditions: 10 µM unless noted

As for `NS(=O)(=O)c1ccc(CCn2c(SCC(=O)N/N=C/c3cc4ccccc4[nH]3)nc3ccccc3c2=O)cc1`, the growth was 64.8% with DU-145 prostate; 27.5% with K-562 leukemia; 38.8% in the assay with MALME-3M melanoma; 61.7% with MDA-MB-231 breast; 91% in the assay on RXF 393 renal; 89.2% with SF-268 CNS. For the same compound, the growth in the assay on SF-295 CNS was 90.9%; in the assay on SF-539 CNS, 82.8%; in the assay with UACC-257 melanoma, 82.6%; with M14 melanoma it was 74%; in the assay with HCT-15 colon it was 91.4%; in the assay on HT29 colon it was 39.2%. In addition, the growth in the assay on SNB-75 CNS is 80%; in the assay on SNB-19 CNS it was 58.6%; in the assay on U251 CNS it was 30.6%; in the assay on PC-3 prostate, 40.2%; in the assay on SK-MEL-5 melanoma it was 31.9%; in the assay on UACC-62 melanoma it was 53.3%. The growth in the assay on LOX IMVI melanoma is 49.1%; with SK-MEL-28 melanoma it was 88.3%.

As for `O=C1/C(=C/c2ccccc2)SC(=Nc2ccccc2)N1Nc1ccccc1`, the growth in the assay with DU-145 prostate was 22%; in the assay with K-562 leukemia, 4.55% (active); in the assay with MALME-3M melanoma it was -14.6% (active); in the assay with MDA-MB-231 breast, 12.1%; in the assay with RXF 393 renal, -58% (active); with SF-268 CNS it was 26.9%. Further, the growth with SF-295 CNS is 16.2%; in the assay on SF-539 CNS, 5.85% (active); with UACC-257 melanoma, 10.5%; with M14 melanoma, -59.3% (active); in the assay on HCT-15 colon it was 9.11% (active); in the assay on HT29 colon it was 5.63% (active). In addition, the growth with SNB-75 CNS is 24.2%; in the assay on SNB-19 CNS, 23.3%; in the assay on U251 CNS, 6.12% (active); in the assay on PC-3 prostate, 9.43% (active); in the assay on SK-MEL-5 melanoma, -95.7% (active); in the assay with UACC-62 melanoma, -4.34% (active). Further, the growth in the assay on LOX IMVI melanoma was -62.1% (active); in the assay with SK-MEL-28 melanoma, 8.52% (active).

Take `CCN(CC)Cc1cc(Nc2ccnc3ccc(OC)cc23)ccc1O`: the growth with DU-145 prostate was 40.5%; in the assay with K-562 leukemia, 12.7%; with MALME-3M melanoma, 75%; in the assay with MDA-MB-231 breast it was 58.8%; with RXF 393 renal, 48.9%; with SF-268 CNS it was 53%. For the same compound, the growth was 79% with SF-295 CNS; 64.7% in the assay on SF-539 CNS; -17.7% (active) in the assay with UACC-257 melanoma; 29.5% with M14 melanoma; 32.4% in the assay on HCT-15 colon; -24.3% (active) with HT29 colon. Moreover, the growth is 101% in the assay on SNB-75 CNS; 74.4% with SNB-19 CNS; 35% with U251 CNS; 39.8% in the assay with PC-3 prostate; 50.4% with SK-MEL-5 melanoma; 87.7% in the assay with UACC-62 melanoma. Moreover, the growth in the assay with LOX IMVI melanoma is 4.78% (active); with SK-MEL-28 melanoma, 105%.

For the compound `OC(COCc1ccccc1)COCc1ccccc1`, the growth was 122% in the assay on DU-145 prostate; 99.3% in the assay on K-562 leukemia; 105% in the assay with MALME-3M melanoma; 108% in the assay on MDA-MB-231 breast; 119% with RXF 393 renal; 115% in the assay with SF-268 CNS. For the same compound, the growth was 108% in the assay with SF-295 CNS; 110% in the assay on SF-539 CNS; 97.9% in the assay with UACC-257 melanoma; 103% with M14 melanoma; 109% in the assay on HCT-15 colon; 106% in the assay with HT29 colon. Also, the growth in the assay with SNB-75 CNS is 90.8%; in the assay on SNB-19 CNS, 111%; with U251 CNS, 96.1%; with PC-3 prostate it was 111%; in the assay with SK-MEL-5 melanoma, 111%; with UACC-62 melanoma, 103%. For the same compound, the growth in the assay with LOX IMVI melanoma is 101%; in the assay on SK-MEL-28 melanoma it was 113%.

For the compound `O=C1/C=C/[C@@H](O)[C@@H]2C[C@@H](O)C[C@H]2/C=C/CCC[C@H]([C@@H](O)CO)O1`, the growth was 135% with DU-145 prostate; 95.2% in the assay with K-562 leukemia; 64.4% with MALME-3M melanoma; 91.6% in the assay with MDA-MB-231 breast; 24.9% in the assay on RXF 393 renal; 60.8% with SF-268 CNS. The growth in the assay with SF-295 CNS is 87.7%; in the assay with SF-539 CNS, 74.3%; in the assay with UACC-257 melanoma, 69.3%; in the assay on M14 melanoma, 68.8%; in the assay with HCT-15 colon it was 95.3%; in the assay with HT29 colon it was 80.2%. The growth in the assay on SNB-75 CNS is 84%; in the assay with SNB-19 CNS, 66.5%; in the assay on U251 CNS, 69.1%; with PC-3 prostate, 88.7%; with SK-MEL-5 melanoma, 4.48% (active); in the assay on UACC-62 melanoma, 62.5%. Also, the growth was 38.7% in the assay on LOX IMVI melanoma and 38.8% with SK-MEL-28 melanoma.

For the compound `Clc1ccc(C2=NN[C@H](c3cn(-c4ccccc4)nc3-c3ccccc3)C2)cc1`, the growth is 55.3% in the assay on DU-145 prostate; 61.6% in the assay with K-562 leukemia; 64.3% with MALME-3M melanoma; 64.4% in the assay with MDA-MB-231 breast; 42.6% in the assay on RXF 393 renal; 74.6% in the assay with SF-268 CNS. For the same compound, the growth was -20.8% (active) in the assay with SF-295 CNS; 67% in the assay on SF-539 CNS; 66.3% in the assay on UACC-257 melanoma; 71.1% with M14 melanoma; 70.5% with HCT-15 colon; 69.5% in the assay with HT29 colon. Besides, the growth in the assay with SNB-75 CNS is 41%; in the assay with SNB-19 CNS, 76.9%; in the assay on U251 CNS, 49.3%; with PC-3 prostate, 36.7%; with SK-MEL-5 melanoma it was 80.8%; with UACC-62 melanoma, 76.5%. In addition, the growth is 49.7% in the assay with LOX IMVI melanoma and 39% in the assay on SK-MEL-28 melanoma.
